Results reported in ChEMBL document CHEMBL3433997, “St. Jude Leishmania screening dataset” (2016).
Where “and” joins values, the source holds several entries; their conditions need not be identical. Equal entries are not always repeated.

How the values were obtained:
Type in all cases: functional
[1] = biological target: Solute carrier family 2, facilitated glucose transporter member 1 (Homo sapiens) (UniProt P11166); assay: ST_JUDE_LEISH: Cytotoxicity at 2uM final concentration against transgenic Leishmania Mexicana promastigotes LmGLUT1 that are glucose transport deficient and complemented with the human glucose transporter GLUT1. Activity is measured by DNA content using SYBR green in vitro
Chain of Solute carrier family 2, facilitated glucose transporter member 1 (Homo sapiens) (P11166 whole entry): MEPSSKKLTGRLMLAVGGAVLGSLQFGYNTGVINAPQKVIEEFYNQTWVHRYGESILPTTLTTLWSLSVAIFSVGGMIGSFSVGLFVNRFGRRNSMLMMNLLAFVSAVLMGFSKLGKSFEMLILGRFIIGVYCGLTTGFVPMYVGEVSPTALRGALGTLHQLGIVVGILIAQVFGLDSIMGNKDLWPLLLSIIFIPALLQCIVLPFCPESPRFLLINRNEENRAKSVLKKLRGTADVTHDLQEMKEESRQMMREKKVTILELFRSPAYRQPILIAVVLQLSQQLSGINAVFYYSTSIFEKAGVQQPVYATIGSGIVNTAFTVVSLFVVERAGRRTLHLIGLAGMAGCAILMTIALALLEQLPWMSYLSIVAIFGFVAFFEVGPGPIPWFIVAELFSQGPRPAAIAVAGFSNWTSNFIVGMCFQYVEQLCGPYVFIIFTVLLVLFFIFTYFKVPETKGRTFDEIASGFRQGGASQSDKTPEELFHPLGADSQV

[2] = biological target: Hexose transporter 1 (Plasmodium falciparum) (UniProt O97467); assay: ST_JUDE_LEISH: Cytotoxicity at 2uM final concentration against transgenic Leishmania Mexicana promastigotes LmPfHT that are glucose transport deficient and complemented with the Plasmodium falciparum hexose transporter. Activity is measured by DNA content using SYBR green in vitro
[3] = biological target: Glucose transporter (Leishmania mexicana) (UniProt O61059); assay: ST_JUDE_LEISH: Cytotoxicity at 2uM final concentration against transgenic Leishmania Mexicana promastigotes LmGT2 that are glucose transport deficient and complemented with the L. Mexicana glucose transporter 2. Activity is measured by DNA content using SYBR green in vitro

SMILES | inhibition [1] | inhibition [2] | inhibition [3]
COCCCNC(=O)C1CCN(C(c2ccc(Cl)cc2)c2ccc(Cl)cc2)CC1 | 2.3% | 3.44% | 4.61%
Nc1nc(O)c2c(n1)CCc1c(Br)cccc1-2 | -1.17% | -0.59% | -1.14%
COc1ccccc1Nc1nc(C)cc(NCc2ccc(-c3c(C)noc3C)cc2)n1 | 19.5% | 9.8% | 0.51%
Cc1ccc(-c2nc3cc(C(=O)NC4CCC(N5CCCc6ccc(C#N)cc6C5)CC4)ccc3[nH]2)cc1 (configuration not stated) | -1.44% | -0.52% | 5.12%
CCCCCCCNC(=O)NCC1CCCN(CCCCCNC(=O)/C=C/c2ccc(Cl)c(Cl)c2)C1 (configuration not stated) | 1.71% | 4.27% | 2.15%
O=C(O[C@H]1CN[C@H](C#Cc2cc3c(Nc4ccc(OCc5cccc(F)c5)c(Cl)c4)ncnc3s2)C1)N1CCCC1 | 3.78% | 6.01% | 4.65%
O=C(Nc1ccc(-c2ccccc2)cc1)Nc1cccc(Cn2cnc(N3CCCNCC3)cc2=O)c1 | 5.12% | 4.17% | 4.86%
Cc1cc(N[C@@H](Cc2ccccc2)C(=O)NCc2cccc(F)c2)nc(NCCc2ccc(F)cc2)n1 | 4.47% | 2.55% | 1.36%
COc1cc2nccc(Nc3ccc(Oc4ccccc4)cc3)c2cc1OC | 3.01% | 9.3% | 4.02%
CCCCCC(C)N/C(=N/c1ccccc1Br)Nc1ccc([N+](=O)[O-])cc1O (configuration not stated) | 1.52% | 1.7% | 0.95%
CCCNC(=O)Nc1cc2cc(-c3ccc(CN4CCCC4)cc3)ccc2n2c(C)nnc12 | 4.57% | 3.01% | -1.87%
COc1cccc(Nc2nc(Nc3cccc(C#N)c3)cc(-c3ccncc3)n2)c1 | 3.83% | 4.95% | 1.57%
COc1ccc2nc(C)cc(Nc3ccc(Oc4ccc5ccccc5c4Cl)c(Cl)c3)c2c1 | 13.7% | 12.6% | 8.39%
Cc1cccc(CNc2nc(C)cc(NCCC(=O)NCCOc3ccccc3)n2)c1 | 6.22% | 3.29% | -0.13%
Cc1cc(C(=O)Nc2ccc(C)c(-c3nc(N(C(=O)c4ccc(F)c(C)c4)C4CCNCC4)nc4c3ccc(=O)n4-c3c(F)cccc3F)c2)ccc1F | 1.66% | 0.07% | 0.59%
CN1CCCN(Cc2ccc(-c3cccc(NC(=O)c4cccc(Cl)c4)c3)cc2)CC1 | 16.5% | 9.2% | 9.24%
CN1CCC(c2c[nH]c3ccc(NC(=O)Nc4ccc(-c5ccncc5)c(Cl)c4Cl)cc23)CC1 | -2.47% | 0.63% | 4.75%
CC1CN(c2cnn(Cc3ccc(NC(=O)Nc4ccc(-c5ccccc5)cc4)cc3)c(=O)c2Cl)CC(C)N1 (configuration not stated) | 1.43% | 0.34% | -1.78%
CC(C)(CNC(=O)C1CCN(CCOc2ccc(Cl)cc2)CC1)c1nc(-c2ccc(Cl)c(O)c2)c(-c2ccncc2)[nH]1 | 0.46% | 1.55% | -0.21%
OCCN1CCN(Cc2ccc(-c3cccc(-c4nc5cc(F)ccc5[nH]4)c3)cc2)CC1 | 2.82% | -0.2% | 0.18%
Cc1cc(N2CCCC2)nc(Nc2ccc(NC(=O)c3ccccc3)cc2)n1 | 1.14% | 6.69% | 3.09%
CNC(=O)c1ccc2nc(C3CC3)n(CC3CCN(S(=O)(=O)c4cccc(Cl)c4)CC3)c2c1 | 1.69% | 1.44% | 2.49%
Cc1cc(N(C)CCN(C)C)nc(Nc2ccc(Br)cc2)n1 | -0.17% | 3.61% | 2.53%

SMILES | inhibition [1] | inhibition [2] | inhibition [3]
CC(Oc1ccc(Cl)cc1Cl)c1nc(-c2ccc(NC(=O)c3ccco3)cc2)no1 (configuration not stated) | 2.46% | 1.87% | -0.2%
c1ccc2c(CNc3nc(NCC4CCCCC4)nc4[nH]cnc34)cccc2c1 | 4.27% | 5.29% | 2.36%
CCc1ccc(O)c(-c2cc(C(=O)Nc3cccnc3)[nH]n2)c1 | 1.69% | 0.53% | 2.29%
Cc1cccc2nc(-c3ccc(-c4ccc(CNCCCNS(C)(=O)=O)cc4)s3)[nH]c12 | 7.9% | 8.05% | 6.95%
COc1ccc2nccc([C@@H](O)CN3CCC(NCCOc4cccc(F)c4F)CC3)c2c1 | 4.54% | 4.96% | -0.41%
Cc1ccc(-c2nnc(-c3ccc(C(=O)NC4CCN(Cc5ccc(C#N)cc5)CC4)cc3)o2)cc1Br | 8.8% | 5.73% | 4.37%
COc1cc(F)c2ncc(Cl)c(CCN3CCC(NCc4cc5c(cn4)OCCO5)CC3)c2c1 | 28.4% | 41.5% | 55.4%
COc1cc(NCCCNC(=O)c2cc3c(Cl)cc(Cl)cc3[nH]2)nc2ccccc12 | 2.04% | 6.51% | 0.77%
COc1ccc2nccc([C@@H](O)CN3CCC(NCC4COc5ccccc5O4)CC3)c2c1 (some centres not stated) | 7.53% | 8.69% | 1.37%
Cc1cc(NC(=O)NCCN2CCC(NC(=O)c3ccc(Cl)cc3)CC2)c2ccccc2n1 | 1.7% | 1.76% | 2.94%
CC1(C)NC(N)=NC(=N)N1OCCCCOc1ccc(Cl)cc1C1CCCCC1 | 18% | 26.4% | 11.5%
CCCCNC(=O)c1cc(CNC2CCCCC2)ccc1-c1cccc(CNCc2ccc(-c3ccccc3)cc2)c1 | 5.94% | 5.46% | 2.67%
Cc1ccc(-c2nnc(Nc3ccc(C(=O)N4CCCCC4)cc3)c3ccccc23)cc1S(=O)(=O)NCC1CCCO1 (configuration not stated) | 4.15% | 21.1% | 3.22%
COc1cc2s/c(=N\C(=O)c3cccc([N+](=O)[O-])c3)n(C)c2cc1OC | 9.71% | 10.7% | 6.9%
COC(=O)c1cccc(CNCc2cccc(-c3csc(-c4nc5ccccc5[nH]4)c3)c2)c1 | 9.3% | 8.51% | 6.38%
O=C(c1ccccc1NN=C1C(=O)N(c2ccccc2)N=C1c1ccccc1)N1CCOCC1 | -1.67% | 1.67% | 8.03%
CC(C)(C)CNCC(C)(C)c1nc(-c2ccc(Cl)c(O)c2)c(-c2ccncc2)[nH]1 | -1.13% | 0% | -1.37%
CN1CCCN(Cc2cccc(-c3ccc(NS(=O)(=O)c4cccc5cccnc45)cc3)c2)CC1 | 1.84% | 1.21% | -3.11%
Cc1c(CCNC(=O)CCCN2CC(C)CC(C)C2)c2ccccc2n1C (configuration not stated) | 1.14% | 3.38% | 3.01%
O=C(Nc1ccc(Cn2nc(Cl)c(N3CCCNCC3)cc2=O)cc1)Nc1ccc(-c2ccccc2)cc1 | 19.7% | 15.5% | 16.6%
COc1cccc(NC(=O)Nc2ccc(Nc3nc(C)cc(N(C)C)n3)cc2)c1 | 2.46% | 1.22% | -4.92%
O=C(NC1CCN(Cc2ccccc2)C1)c1ccc(Nc2ccc(Br)cc2)nc1 (configuration not stated) | 1.79% | 0.12% | -1.43%
Cc1cc(NCCC(=O)Nc2ccccc2)nc(NCCc2cccnc2)n1 | 0.51% | 2.33% | 1.5%

SMILES | inhibition [1] | inhibition [2] | inhibition [3]
COc1ccc(C[C@H](N)C(=O)N[C@H]2[C@@H](O)[C@H](n3cnc4c(N(C)C)ncnc43)O[C@@H]2CO)cc1 | 3.7% and 0.1% | 1.9% and 3.79% | 3.16% and 2.8%
O=C(NCc1cccc(F)c1)Nc1ccc(-c2cccc(-c3nc4cc(F)ccc4[nH]3)c2)cc1 | 1.98% | 1.08% | 6.08%
CCCCc1cc(NCc2ccncc2)nc(Nc2ccccc2)n1 | 13.6% | 6.01% | 4.07%
O=c1c2sc(-c3ccc(Cl)cc3)cc2ncn1Cc1ccc(OCCN2CCCC2)c2ccccc12 | 4.34% | 2.61% | 1.85%
COc1ccc2nccc([C@@H](O)CN3CCC(NC(=O)C(c4cc5ccccc5o4)N4CCN(c5ccccc5)CC4)CC3)c2c1 (some centres not stated) | 5.51% | 2.83% | 2.54%
OCc1c(Cl)cc(Cl)cc1CNCCCNc1nc2ccccc2[nH]1 | 5.72% | 6.27% | 1.01%
CS(=O)(=O)CCNCc1cccc(-c2cc3c(Nc4ccc5c(cnn5Cc5ccccc5)c4)ncnc3s2)c1 | 2.62% | -0.73% | 0.63%
c1ccc2cc3c(Nc4ccc(N5CCCCCC5)cc4)ccnc3cc2c1 | 0.03% | 0.23% | 0.24%
CN(C)CCOc1ccc(N2CCN(CCCCNC(=O)c3ccc(NC(=O)c4ccc(Cl)cc4)cc3)CC2)cc1 | 0.54% | 0.36% | 3.48%
Cc1cc(N)c2cc(NC(=O)/C=C/c3ccccc3)ccc2n1 | -0.18% | 0.45% | -0.79%
CNCCNCc1ccc(-c2ccc(-c3nc4cccc(C)c4[nH]3)s2)cc1 | 2.93% | 2.48% | 3.92%
CCOc1ccc2c(=NN=Cc3cc(OC)c(OC)cc3OC)cc(C)[nH]c2c1 | 3.1% | 2.65% | -1.87%
CCOc1c(OC)ccc2c1CCN(CCN1CCC(NC(=O)c3ccc(-c4cccc(C(F)(F)F)c4C(F)(F)F)cc3)CC1)C2 | 1.91% | 1.96% | 1.39%
COc1ccc(C(=O)N[C@@H](CC(C)C)C(=O)N[C@H](/C=N/NC(=O)c2ccccc2)CCc2ccccc2)cc1OCCN1CCOCC1 | -0.43% | 3.34% | 6.8%
N=C(N)Nc1nc(-c2ccc(NC(=O)Nc3cccc(-c4csc(NC(=N)N)n4)c3)cc2)cs1 | -0.61% | 0% | -0.17%
COc1cc(NC(=O)/C=C/c2ccccc2OC(F)(F)F)cc(OCCN2CCN(CCN3CCOCC3)CC2)c1 | 3.4% | 3.05% | 2.34%
O=C(NC1CCN(Cc2ccccc2)CC1)c1cc(-c2ccncc2)nc2ccc(Cl)cc12 | 4.96% | 3.26% | 0.14%
CO/N=C(\C)c1ccc2c(c1)CCN(CCC1CCC(NC(=O)/C=C/c3ccc(F)cc3)CC1)CC2 (configuration not stated) | 6.29% | 3.02% | 11.2%
COc1cc2nc(NCCc3cccc(Cl)c3)nc(NCc3ccccc3)c2cc1OC | 5.15% | 6.21% | 1.06%
Cn1cnc(CCNC(=O)c2cccc(-c3ccc(-c4nc5cc(F)ccc5[nH]4)cc3)c2)c1 | 1.27% | 1.88% | 0.3%
O=[N+]([O-])c1cccc(CNC2CCN(Cc3ccc(Cl)c(Cl)c3)CC2)c1 | 7.37% | 4.47% | 7.35%
O=C(Nc1cccc2ccccc12)N1CCc2cc3nccc(N4CCN5CCC[C@H]5C4)c3cc21 | 5.08% | 2.82% | 4.23%
O=C(/C=C/c1ccc(Cl)c(Cl)c1)NCCCCCN1CCC(NS(=O)(=O)c2cc(Cl)cc(Cl)c2)CC1 | 3.59% | 3.03% | 3.19%
